# Bioassay records deposited in PubChem BioAssay by National Center for Advancing Translational Sciences (NCATS).
# Giardia kill: Giardia lamblia killing; Giardia lamblia trophozoite viability; activity change, % at 7.66 µM, hits read low; 0.15% of 340,000 active; AID 540267; in the data active = activity change below about -80%; inconclusive = between about -30% and that limit;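 also: parasites exposed to compound for two days anaerobically before the ATP read; % is scaled to controls: 0 for no effect and ±100 for the full control effect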
#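 Trophozoites 100 cells/well + cpd; 48 hrs, 37 deg C, anaerobic. ATPLite 1-Step added, 15-30 min RT, luminescence read (ATP-based viability).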
# RXFP1 antag: antagonists of human relaxin receptor RXFP1 | HEK293-RXFP1, relaxin-stimulated cAMP HTRF, 30 min; stronger effect = lower value | activity change, negative = inhibition, % at 57.5 µM | 0.59% of 350,000 active | AID 1259400;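 active = activity change of -60% or lower, but not beyond a set lower limit; inconclusive = change between -60% and -40%, or beyond the set limit; inactive = change above -40%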; also: % is scaled to controls: 0 for no effect and ±100 for the full control effect
# Target sequence (Q9HBX9 whole entry, looked up): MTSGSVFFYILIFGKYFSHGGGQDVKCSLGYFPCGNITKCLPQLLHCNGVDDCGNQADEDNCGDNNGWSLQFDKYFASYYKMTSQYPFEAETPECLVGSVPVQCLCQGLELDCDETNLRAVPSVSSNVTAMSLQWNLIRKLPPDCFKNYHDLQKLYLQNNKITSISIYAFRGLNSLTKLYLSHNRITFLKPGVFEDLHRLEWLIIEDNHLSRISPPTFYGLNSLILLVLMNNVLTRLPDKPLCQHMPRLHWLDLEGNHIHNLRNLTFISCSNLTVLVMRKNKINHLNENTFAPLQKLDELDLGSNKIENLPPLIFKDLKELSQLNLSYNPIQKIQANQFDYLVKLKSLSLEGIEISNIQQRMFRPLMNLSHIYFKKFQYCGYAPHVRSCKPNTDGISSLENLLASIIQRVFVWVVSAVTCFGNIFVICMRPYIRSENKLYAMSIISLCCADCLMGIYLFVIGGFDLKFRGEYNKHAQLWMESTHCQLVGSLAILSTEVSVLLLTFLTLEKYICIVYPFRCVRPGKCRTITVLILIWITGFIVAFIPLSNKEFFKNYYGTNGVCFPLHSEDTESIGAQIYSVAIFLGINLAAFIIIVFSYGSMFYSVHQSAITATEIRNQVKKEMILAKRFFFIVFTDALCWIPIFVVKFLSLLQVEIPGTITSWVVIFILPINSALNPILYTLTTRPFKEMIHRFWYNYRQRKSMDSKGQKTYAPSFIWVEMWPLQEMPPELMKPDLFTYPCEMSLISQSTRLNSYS
# gsp agonist: agonists of gsp mutant (McCune-Albright syndrome); gsp mutant cells, cAMP HTRF, 30 min; Potency, µM (top dose mostly 76.9 µM), inactives show at the highest dose activation (cAMP increase), hits mostly activators; 0.13% of 340,000 active; active = well fitted activation curve with a large enough effect; inconclusive = small, poorly fitted or top-dose-only effect, or another doubt; inactive = no such curve, though single readings can be large or run the other way; cell line not stated here;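 also: phosphodiesterase inhibitor Ro 20-1724 added with compounds to block cAMP breakdown; potency is read from the fitted curve at half-maximal effect; nearly all actives have a fitted effect of over 60% in size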
#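 Cells in DMEM/10% FBS with G418 were pretreated with compounds in DMSO plus […] (300 uM stock) for 30 min at 37C. cAMP was measured by HTRF (cAMP-d2 plus anti-cAMP antibody-K) after 30 min at room temperature.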
# gsp antag: gsp mutant antagonism; gsp-mutant cells, cAMP HTRF, 30 min; Potency, µM (highest dose often 76.9 µM), for inactives: at the top dose activity change, negative = inhibition, most hits filed as inhibitors; 0.4% of 340,000 active; calls by dose curve; cell line not stated here;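 also: intracellular cAMP measured with PDE inhibitor Ro 20-1724 present during compound exposure; potency is read from the fitted curve at half-maximal effect; % is scaled to controls: 0 for no effect and ±100 for the full control effect; nearly all actives have a fitted effect of over 65% in size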
#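 G418-selected cells were plated in DMEM/10% FBS for 16-24 h at 37C, then treated with compounds plus the PDE inhibitor […] (300 uM solution added) for 30 min at 37C. Intracellular cAMP was measured by HTRF after 30 min lysis at room temperature.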
# Coupling enz: coupling enzyme interference in Giardia aldolase counter-screen. coupling enzyme system counterscreen, AmpLite Red fluorescence. activity change, negative = inhibition, % at 58.2 µM, hits read low. 0.67% of 290,000 active; in the data active = activity change below about -30%; also: % is scaled to controls: 0 for no effect and ±100 for the full control effect
#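 Counterscreen of the coupled detection system alone, without aldolase: glyceraldehyde-3-phosphate coupling enzymes plus AmpLite Red readout. Compounds at 57.5 uM final, 10 min RT preincubation, 20 min RT reaction, fluorescence 525/598 nm.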
# RXFP1 ag: activates the human relaxin receptor RXFP1. Potency, µM (highest dose often 57.5 µM), inactives show top-dose activation, most hits filed as activators. HEK293T-RXFP1 cAMP TR-FRET, 30 min; response scale: percent of porcine relaxin response, buffer zero. 0.3% of 370,000 active. Q9HBX9. AID 2676; active = well fitted activation curve with a large enough effect; inconclusive = small, poorly fitted or top-dose-only effect; also: potency is read from the fitted curve at half-maximal effect; % is scaled to controls: 0 for no effect and ±100 for the full control effect; nearly all actives have a fitted effect of over 60% in size
#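 Agonist response is measured as cAMP accumulation in an RXFP1-transfected HEK293T line under PDE4 inhibition. Values are scaled between buffer-only and 29 nM porcine relaxin, and EC50s come from standard Hill equation fits.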
# The depositor's hits bear a star; ? = inconclusive; . = no result shown; [ ] = dose if it differs, or a comment. This is a sample that favours compounds with a hit; in the whole collection about 1.6% have one here.
SMILES,Giardia kill,RXFP1 antag,gsp agonist,gsp antag,Coupling enz,RXFP1 ag
CCC(C)NC(=O)CSc1nc2ccc(N3CCOCC3)cc2c(=O)n1CCc1ccccc1 (stereo not given),.,.,.,.,-22,15%
Cc1ccc(Cn2cc(SCC(=O)Nc3nccs3)c3ccccc32)cc1,-7,5,3%,5%,1,-4%
COC(=O)C(C(C)=O)C1=C/C(=N\S(=O)(=O)c2ccc(C)cc2)c2ccccc2C1=O (stereo not given),-17,-9,-12%,-17%,-33*,1%
Cc1ccc(C(=O)NCC(=O)OCC(=O)c2cccc3ccccc23)cc1,8,.,.,.,.,.
CCN(CC)S(=O)(=O)c1ccc2c(c1)N(CC(=O)Nc1cccnc1Cl)C(=O)CO2,1,8,?,13%,4,13µM*
COc1ccccc1C1(O)CCN(CC(=O)Nc2nc(-c3ccccc3)cs2)CC1,-16,-76*,-6%[15.4 µM],-21%,-2,-1%
Cc1n[nH]c(C)c1N1C(=O)c2cccc3c(N4CCCCCC4)ccc(c23)C1=O,-11,-65*,15%,?,-4,4%
Cn1nc(C(=O)NCc2ccc(F)cc2)cc1C(=O)NCc1ccc(F)cc1,-16,-9,1%,-13%,.,1%
CCC/C=C1/CCCOC(C(=O)NCCOC)(C(F)(F)F)C1 (stereo not given),-9,.,.,.,4,.
COC(=O)c1sc(NC(=S)NNC(=O)c2c(Br)c(C)nn2C)c(C(=O)OC)c1C,-6,31,?,-3%,-8,25µM*
Nc1nonc1C(=O)NCCNCc1cccc(Cl)c1Cl,.,.,.,.,.,2%
O=C(C=C=Nc1ccccc1)C(=O)N=C=Cc1ccccc1,7,-61*,18%[15.4 µM],-12%,1,-2%
Cc1ccc(C(=O)Nc2ccc3c(c2)C(=O)N(C)C3=O)c(C)c1,14,.,35µM*,8%,3,6%
CC1CCN(N=Nc2nc3c([nH]2)c(=O)n(C)c(=O)n3C)CC1,-6,27,13µM*,5%,.,.
CCCCCCCCCCCCCCCCCCN(C)C,.,22,.,.,.,.
O=C1c2ccccc2C(=O)c2c1ccc1c(=O)n(C3CCCCC3)[nH]c21,?,-4,-3%,-4%,-25,-2%
COc1ccccc1NC(=O)COC(=O)CC(C)(C)CC1=NS(=O)(=O)c2ccccc2N1,4,-83*,8%,-24%,.,-1%
CN(Cc1ccccc1)S(=O)(=O)c1cccc2cccnc12,15,-15,-11%,-8%,-31*,2%
COc1ccc(C(C)=O)cc1Cn1cnc2c(cnn2C)c1=O,34,39,?,13%,1,13µM*
Cc1ccccc1-c1nc(CS(=O)(=O)CC(=O)Nc2c(C)cccc2C)c(C)o1,.,.,.,.,.,1%
Brc1ccc(N/N=C(/N=Nc2nn[nH]n2)c2ccccc2)cc1,8,-1,-1%,22µM*,-16,2%
O=c1c(N2CCOCC2)nsnc1N1CCOCC1,-18,-2,-4%,-5%[15.4 µM],-54*,-2%
Cc1cccc(Nc2nc(-c3ccc(F)cc3)cs2)n1,-3,-78*,-42%[15.4 µM],-3%,-4,0%
O=C(c1ccc(Cl)cc1Cl)n1nnc2ccccc21,.,.,.,.,0,.
COc1ccccc1NC(=O)Cn1cnc2sc(C(=O)Nc3ccc(OC)c(OC)c3)c(C)c2c1=O,-4,-71*,5%,6%,.,3%
SMILES,Giardia kill,RXFP1 antag,gsp agonist,gsp antag,Coupling enz,RXFP1 ag
CCS(=O)(=O)NCc1ccc2[nH]c3c(c2c1)CCCC3,.,.,.,.,-44*,0%
CCC(NC(=O)NCc1ccccc1)(C(F)(F)F)C(F)(F)F,-19,-4,-9%[15.4 µM],0%,0,0%
CCCCC1=CC2=C(c3ccco3)C(=O)C(C)(OC(=O)c3ccc(OC)cc3)C(=O)C2=CN1CC(C)C (stereo not given),-4,.,?,30%,-22,16µM*
COc1ccc(CC(=O)Nc2sc3c(c2C(N)=O)CCCC3)cc1OC,-19,-18,-11%,6%,0,0%
O=C(Nc1cccc(Cl)c1)Nc1cccc(Cl)c1,-7,-21,16%,35µM*,-6,1%
NC(=O)c1c(NC(=O)c2ccc([N+](=O)[O-])o2)sc2c1CCCC2,-91*,9,19%[15.4 µM],4%,-2,4%
Cc1cc(N2CCOCC2)nc2ccc(NC(=O)CCC(=O)N3CCCCC3)cc12,-17,-4,7%,-1%,1,3%
CCOc1ccc(-c2c(C)nn3c(C)c(C(=O)NCCc4ccccc4)cnc23)cc1OCC,.,-7,.,.,.,1%
O=C(O)c1cc(O)c2c(c1)[C@@H]([C@H]1c3cc(C(=O)O)cc(O)c3C(=O)c3c(O[C@@H]4O[C@H](CO)[C@@H](O)[C@H](O)[C@H]4O)cccc31)c1cccc(O[C@@H]3O[C@H](CO)[C@@H](O)[C@H](O)[C@H]3O)c1C2=O,-15,.,.,3%,.,.
S=C(NCCc1ccccc1)Nc1cccc2cnccc12,17,-14,20%[15.4 µM],-11%,-36*,-1%
COc1ccc(C(=O)NCC(=O)OCC(=O)c2ccc3ccccc3c2)cc1,-21,.,.,.,.,.
S=c1[nH]c(=S)c2[nH]cnc2[nH]1,9,.,.,.,.,.
COc1ccc(CCNC(=O)c2ccc(-c3ccc([N+](=O)[O-])cc3Cl)o2)cc1OC,?,6,-36%,32µM*,2,0%
CCOC(=O)N/N=C1/C[C@@H](O)[C@@H](O)[C@@H]2[C@@H]3C(=O)N(Cc4ccc5c(c4)OCO5)C(=O)[C@H]3CC[C@H]12,.,.,.,.,0,.
O=C(NCCCCN1CCN(c2cccc(Cl)c2Cl)CC1)c1ccc2c(c1)Cc1ccccc1-2,.,.,.,.,2,.
COc1ccc(NC(=O)c2ccco2)cc1NC(=O)c1ccco1,10,1,0%,15%,-3,1%
Cc1ccc(NC(=S)N2CCN(S(=O)(=O)c3ccc(F)cc3)CC2)cc1,-7,3,0%[15.4 µM],-2%,1,4%
COc1ccccc1CN(C)C(=O)c1cccc(S(=O)(=O)N2CCCc3ccccc32)c1,9,5,-14%,35µM*,.,1%
COc1cc2c(cc1OC)C(=O)CC2,.,6,.,.,.,.
COc1cccc(CNC(=O)c2oc3c(c2C)-c2nn(Cc4cccc(Cl)c4)cc2CC3)c1OC,.,?,.,.,.,14%
O=C(COC(=O)c1ccc(Cl)cc1)NC(=O)NC1CCCC1,-15,10,13%[15.4 µM],6%,.,-1%
